Data as given in the supplement of paper PMC7595190.

Assays:
Assay in all cases: CellTox Green cytotoxicity fluorescence relative to DMSO vehicle (fold of vehicle RFU); higher = more cell death (loss of membrane integrity), active = 2 or more
[1] = tested on: CMK
Procedure, shortened: (§1)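 MV4-11, CMK and Kasumi-1 cells were plated in 96-well black optical-bottom plates at 4.0 × 10^4 cells per well, and CellTox Green reagent was added at the time of seeding. Single compounds from the Selleckchem apoptosis library were diluted in DMSO and added at final concentrations of 0.01, 0.1 and 1 µM, with 0.1% DMSO as vehicle. Plates were kept at 37 °C and 5% CO2 and read at 24, 48 and 72 h (Ex 485 nm, Em 520 nm). Cytotoxicity reflects loss of membrane integrity and is given as fluorescence relative to the DMSO vehicle, expressed as fold.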

[2] = tested on: Kasumi-1
Procedure, shortened: as §1

[3] = tested on: MV4-11
Procedure, shortened: as §1

Measured: CellTox Green cytotoxicity fluorescence

CC(C)[C@H](CO)Nc1nc(Nc2cccc(Cl)c2)c2ncn(C(C)C)c2n1 [Purvalanol A]
inactive: [1]; 0.01 µM, 24 h 0.988 | [1]; 0.01 µM, 48 h 1 | [1]; 0.01 µM, 72 h 1 | [1]; 0.1 µM, 24 h 0.992 | [1]; 0.1 µM, 48 h 1 | [1]; 0.1 µM, 72 h 0.965 | [1]; 1 µM, 24 h 0.987 | [1]; 1 µM, 48 h 1.02 | [1]; 1 µM, 72 h 1.02 | [2]; 0.01 µM, 24 h 0.997 | [2]; 0.01 µM, 48 h 0.989 | [2]; 0.01 µM, 72 h 0.974 | [2]; 0.1 µM, 24 h 0.983 | [2]; 0.1 µM, 48 h 0.965 | [2]; 0.1 µM, 72 h 0.974 | [2]; 1 µM, 24 h 0.928 | [2]; 1 µM, 48 h 0.948 | [2]; 1 µM, 72 h 0.923 | [3]; 0.01 µM, 24 h 1.01 | [3]; 0.01 µM, 48 h 1.02 | [3]; 0.01 µM, 72 h 1.03 | [3]; 0.1 µM, 24 h 1.03 | [3]; 0.1 µM, 48 h 1.04 | [3]; 0.1 µM, 72 h 1.04 | [3]; 1 µM, 24 h 1 | [3]; 1 µM, 48 h 1.06 | [3]; 1 µM, 72 h 1.07

COc1ccc(CCNCc2ccc(OCc3ccc(Cl)nc3)c(OC)c2)cc1OC
inactive: [1]; 0.01 µM, 24 h 0.968 | [1]; 0.01 µM, 48 h 0.978 | [1]; 0.01 µM, 72 h 0.979 | [1]; 0.1 µM, 24 h 0.96 | [1]; 0.1 µM, 48 h 0.955 | [1]; 0.1 µM, 72 h 0.961 | [1]; 1 µM, 24 h 0.94 | [1]; 1 µM, 48 h 0.968 | [1]; 1 µM, 72 h 0.996 | [2]; 0.01 µM, 24 h 0.943 | [2]; 0.01 µM, 48 h 0.942 | [2]; 0.01 µM, 72 h 0.931 | [2]; 0.1 µM, 24 h 0.953 | [2]; 0.1 µM, 48 h 0.936 | [2]; 0.1 µM, 72 h 0.949 | [2]; 1 µM, 24 h 0.975 | [2]; 1 µM, 48 h 0.987 | [2]; 1 µM, 72 h 0.979 | [3]; 0.01 µM, 24 h 0.971 | [3]; 0.01 µM, 48 h 0.978 | [3]; 0.01 µM, 72 h 0.996 | [3]; 0.1 µM, 24 h 0.949 | [3]; 0.1 µM, 48 h 0.961 | [3]; 0.1 µM, 72 h 0.967 | [3]; 1 µM, 24 h 0.953 | [3]; 1 µM, 48 h 0.949 | [3]; 1 µM, 72 h 0.945

Cn1cc(-c2ccc3c(c2)CCN3C(=O)Cc2cccc(C(F)(F)F)c2)c2c(N)ncnc21
inactive: [1]; 0.01 µM, 24 h 0.971 | [1]; 0.01 µM, 48 h 0.966 | [1]; 0.01 µM, 72 h 0.935 | [1]; 0.1 µM, 24 h 0.981 | [1]; 0.1 µM, 48 h 0.987 | [1]; 0.1 µM, 72 h 0.978 | [1]; 1 µM, 24 h 0.972 | [1]; 1 µM, 48 h 1.01 | [1]; 1 µM, 72 h 0.913 | [2]; 0.01 µM, 24 h 1.07 | [2]; 0.01 µM, 48 h 1.03 | [2]; 0.01 µM, 72 h 1.02 | [2]; 0.1 µM, 24 h 1.01 | [2]; 0.1 µM, 48 h 1.05 | [2]; 0.1 µM, 72 h 1.07 | [2]; 1 µM, 24 h 0.955 | [2]; 1 µM, 48 h 1.02 | [2]; 1 µM, 72 h 1.08
